Sampled rows, rich in hits. Any-hit rate of the full collection: about 4.1%.
ssDAF12 agonist: S. stercoralis DAF-12 nuclear receptor activators, primary screen, cell-based, luminescence, HEK293, GRIP1 co-expression, lit1-tk-luc; activation, % at 6.8 µM; 370,000 compounds, 1% hits; HEK293 ssDAF-12/GRIP1 lit1-tk-luc reporter; % of 3 µM dafachronic acid response; Nuclear hormone receptor DAF-12 (Strongyloides stercoralis);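 active = activation above the mean over all tested compounds plus 3 SD, cut at about 0.9% in these data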;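 note: 0% = DMSO-only wells and 100% = 3 µM delta7-dafachronic acid wells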
hgDAF12 agonist: H. glycines DAF-12 receptor agonists, primary screen, cell-based, luminescence, HEK293, GAL4 fusion, UAS-luciferase; Nuclear hormone receptor DAF-12 (Heterodera glycines), GAL4 fusion; HEK293 GAL4-hgDAF12 UAS-luciferase reporter, agonist luminescence; normalized to butyrate control; activation, % at 6.8 µM; 370,000 compounds, 1.8% hits;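 active = activation above a cutoff set at the mean of all screened compounds plus 3 SD, cut at about 10% in these data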;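 note: 0% = DMSO wells and 100% = sodium butyrate wells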
hcDAF12 agonist: H. contortus DAF-12 nuclear receptor activators, primary screen, cell-based, luminescence, HEK293, lit1-tk-luc reporter; AID 652067, 2013; 370,000 compounds, 1.4% hits; HEK293 hcDAF-12 lit1-tk-luc reporter; 0% DMSO, 100% Δ7-dafachronic acid; activation, % at 6.8 µM;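 active = activation above the mean of all tested compounds plus 3 SD, cut at about 5.5% in these data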;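 note: 100% = response to 3 µM Δ7-dafachronic acid high control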
DAX1 inh-1: DAX1 (NR0B1) inhibitors, primary screen, cell-based, HEK293, Gal4-DAX1, luciferase luminescence; Nuclear receptor subfamily 0 group B member 1 (Homo sapiens), P51843; HEK293 Gal4-DAX1 luciferase reporter; inhibition, % at 6.75 µM; 340,000 compounds, 0.99% hits; AID 504766, 2011;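 active = inhibition above the mean over all tested compounds plus 3 SD, cut at about 4.2% in these data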;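 note: 0% = DAX1-transfected cells with DMSO and 100% = empty-vector control cells with DMSO; inhibition shows as a rise in luminescence from relieved DAX1 repression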
Target sequence (P51843 207-470 limits assumed): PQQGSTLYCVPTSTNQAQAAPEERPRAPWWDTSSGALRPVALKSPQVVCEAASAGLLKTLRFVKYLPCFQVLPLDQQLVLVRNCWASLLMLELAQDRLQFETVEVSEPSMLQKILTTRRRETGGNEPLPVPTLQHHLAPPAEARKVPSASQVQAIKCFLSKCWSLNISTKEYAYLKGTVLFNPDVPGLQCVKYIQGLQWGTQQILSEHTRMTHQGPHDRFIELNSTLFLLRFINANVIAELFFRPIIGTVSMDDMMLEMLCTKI
DAX1 inh-2: DAX1 (NR0B1) inhibitors on StAR promoter, primary screen, cell-based, luminescence, SF-1 (NR5A1), full-length DAX-1; 370,000 compounds, 1.1% hits; inhibition, % at 6.8 µM; HEK293T StAR-luciferase reporter, SF-1/DAX-1 repression relief;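 active = inhibition above the mean over all tested compounds plus 3 SD, cut at about 3.6% in these data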;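 note: 0% = DAX-1 cells with DMSO and 100% = cells lacking DAX-1 with DMSO; higher inhibition means more luminescence from relief of DAX-1 repression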
LXR ag: LXR agonists, Gal4 luciferase reporter, confirmation, counter-screen for hcDAF-12 agonist project, cell-based, luminescence, HEK293, H. contortus campaign; AID 743027, 2013; activation, % at 6.8 µM; HEK293 Gal4-LXR tk-luc reporter, 24 h; normalized: DMSO 0%, positive control 100%; shares compounds with hcDAF12 agonist; 3,400 tested, under 10 active;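 active = mean percent activation of the reporter above a cutoff set as the average over tested compounds plus their standard deviation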
Target sequence (P55055 whole entry, looked up, the tested form may be a part): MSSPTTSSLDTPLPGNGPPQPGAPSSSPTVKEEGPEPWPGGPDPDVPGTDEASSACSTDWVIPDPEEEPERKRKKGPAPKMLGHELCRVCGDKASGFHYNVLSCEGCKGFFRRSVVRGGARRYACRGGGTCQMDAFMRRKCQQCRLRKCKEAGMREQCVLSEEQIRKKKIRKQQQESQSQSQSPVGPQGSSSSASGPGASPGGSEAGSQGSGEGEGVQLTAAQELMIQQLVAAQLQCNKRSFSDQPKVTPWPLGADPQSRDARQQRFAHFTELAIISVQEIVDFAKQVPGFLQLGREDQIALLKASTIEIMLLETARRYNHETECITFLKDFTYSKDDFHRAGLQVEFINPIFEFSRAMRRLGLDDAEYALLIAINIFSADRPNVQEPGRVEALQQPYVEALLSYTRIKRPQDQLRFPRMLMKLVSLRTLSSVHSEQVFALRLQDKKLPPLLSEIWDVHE
hcDAF12 conf: H. contortus DAF-12 receptor agonists, confirmation, cell-based, luminescence, HEK293, lit1-tk-luc, triplicate; shares compounds with hcDAF12 agonist; HEK293 hcDAF-12 lit1-tk-luc reporter; % of Δ7-dafachronic acid response; activation, % at 6.8 µM; 3,400 compounds, 61% hits; AID 743032, 2013;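 active = mean activation across triplicate tests above the threshold derived from the earlier primary screen, cut at about 5.5% in these data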;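 note: 0% = DMSO only wells and 100% = 3 µM Δ7-dafachronic acid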
hgDAF12 ag: H. glycines DAF-12 receptor agonists, confirmation, cell-based, luminescence, HEK293, GAL4-LBD fusion; shares compounds with hgDAF12 agonist; HEK293 GAL4-hgDAF12 luciferase reporter, agonist mode; percent of butyrate response; activation, % at 6.8 µM; 3,300 compounds, 80% hits;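 active = mean activation over triplicate wells above the hit cutoff derived from the earlier primary screen, cut at about 11% in these data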;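 note: 0% = DMSO low control and 100% = 2 mM sodium butyrate high control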
LXRb DAF12 ctr: LXR agonists, Gal4 luciferase reporter, confirmation, counter-screen for hgDAF-12 agonist project, cell-based, luminescence, HEK293, H. glycines campaign; activation, % at 6.8 µM; 24 h; shares compounds with hgDAF12 agonist; 3,300 tested, under 10 active;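 active = mean activation of the triplicate above a set limit carried over from the primary screen, none filed active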
* hit, by the source's call; / = not tested or not shown; ! = not active in a repeat.

SMILES | ssDAF12 agonist | hgDAF12 agonist | hcDAF12 agonist | DAX1 inh-1 | DAX1 inh-2 | LXR ag | hcDAF12 conf | hgDAF12 ag | LXRb DAF12 ctr
Cc1noc(/C=C/N(C)C)c1S(=O)(=O)N1CCCC(C(=O)N2CCc3ccccc32)C1 (stereo unspecified) | -0.9 | -0.5 | 1.5 | -0.2 | -0.1 | / | / | / | /
CN(CC(=O)Nc1ccccc1Cl)C(=O)CSc1nc2ccccc2s1 | -0.7 | 2.0 | 0.7 | -0.2 | 1.0 | / | / | / | /
O=C(Nc1nccs1)c1ccc(Br)cc1 | 0.2 | 9.5 | 5.0 | 2.8 | 0.9 | / | / | / | /
CC1=C(/C=C/C(C)=C/C=C/C(C)=C/C(=O)Nc2ccc(O)cc2)C(C)(C)CCC1 | -0.9 | 7.2 | 0.5 | 0.7 | 0.9 | / | / | / | /
COC(=O)C1=C(C(=O)OC)[C@@H]2N(C)c3ccc(OC)cc3[C@@]23C[C@@H](C(=O)OC)N(C(=O)COCc2ccccc2)C3=N1 | -1.4 | -0.5 | -1.2 | / | -0.1 | / | / | / | /
O=C(O)C(=O)/C(=C\c1ccccc1)c1ccc2ccccc2n1 | 3.3* | 16.8* | 19.2* | 3.0 | 4.5* | 1.4 | 15.9* | 22.0* | 1.1
O=C(Nc1nc2ccccc2[nH]1)c1ccccc1 | 1.4* | 13.6* | 13.1* | -0.9 | 2.2 | 1.3 | 13.6* | 14.1* | 0.9
O=C(Nc1nc2ccccc2[nH]1)c1ccccc1OC(F)F | 0.8 | 14.1* | 12.6* | -1.8 | 2.9 | 1.7 | 14.3* | 14.4* | 0.8
CCOC(=O)N1CCC(NC(=O)Cn2ncc3ccccc32)CC1 | -0.9 | 1.2 | -1.2 | -0.5 | 0.0 | / | / | / | /
Cc1ccc2nc(-c3ccccn3)oc2c1 | 2.8* | 14.4* | 11.6* | -0.2 | 3.4 | 1.3 | 15.4* | 24.0* | 0.9
O=C(Nc1nc2ccccc2[nH]1)c1cccc(Cl)c1 | 0.9 | 15.7* | 8.2* | 2.3 | 1.3 | 1.8 | 5.8* | 17.5* | 1.0
COCCn1c(C)cc(C(=O)CSc2nc3ccccc3s2)c1C | -1.6 | -7.4 | -2.1 | -3.1 | -0.8 | / | / | / | /
O=C(NCC1CCCCC1)c1cccc([N+](=O)[O-])c1 | -0.8 | 2.6 | -0.3 | 1.8 | -0.2 | / | / | / | /
O=C(NCCc1ccc2c(c1)OCCO2)c1ccc(F)cc1 | -2.3 | 1.8 | -2.4 | -0.2 | -1.0 | / | / | / | /
C=C1C(=O)[C@]23C[C@H]1CCC2[C@@]1(C)C(C[C@@H]3O)[C@](C)(C(=O)O)C[C@H](O)[C@@H]1O (stereo partly specified) | -1.7 | 0.0 | -1.7 | / | -1.0 | / | / | / | /
CSc1ccccc1-c1nnc(-c2ccc(C)cc2)o1 | 1.7* | 14.5* | 10.3* | 2.1 | 3.4 | 0.9 | 8.8* | 15.0* | 0.5
COc1cccc(-c2nc(-c3ccc(Br)o3)no2)c1 | 2.0* | 30.5* | 7.6* | 5.4* | 4.4* | 1.3 | 11.9* | 23.1* | 1.1
O=C(Nc1ccc([N+](=O)[O-])cc1Br)c1cc2ccccc2nc1Cl | -1.8 | 1.4 | -1.4 | 1.1 | 0.0 | / | / | / | /
O=C(CSc1nnc(-c2cccnc2)n1C1CCCCC1)N1CCCC1 | -1.1 | 2.8 | -0.5 | / | 0.2 | / | / | / | /
COCCn1c(NCc2ccco2)nc2c1c(=O)[nH]c(=O)n2C | -0.7 | 1.9 | -1.5 | -0.7 | -0.5 | / | / | / | /
Cc1ccc(Nc2nc(-c3ccccc3)cs2)nc1 | 1.9* | 13.3* | 19.1* | -1.3 | 3.7* | 2.1 | 16.5* | 22.7* | 1.4
Cc1nc2nc(-c3cccs3)[nH]c2cc1Br | 1.0* | 22.7* | 8.9* | 2.7 | 1.3 | 1.5 | 8.3* | 21.6* | 1.0
Cc1ccc2nc(-c3ccccc3)c(Cc3cccc(F)c3)n2c1 | 0.7 | 13.8* | 8.7* | / | 2.4 | -0.1 | 5.0 | 4.1 | 0.1
O=[N+]([O-])c1ccc(CN2CC(N3CCN(CC4CC4)CC3)CS2(=O)=O)cc1 (stereo unspecified) | -0.9 | 0.6 | -0.3 | 0.5 | 0.6 | / | / | / | /
COc1ccc(C(=O)c2c3ccccc3[n+]([O-])n2CCC(N)=O)cc1 | -1.1 | 1.6 | -0.3 | 0.9 | 0.2 | / | / | / | /
SMILES | ssDAF12 agonist | hgDAF12 agonist | hcDAF12 agonist | DAX1 inh-1 | DAX1 inh-2 | LXR ag | hcDAF12 conf | hgDAF12 ag | LXRb DAF12 ctr
Cc1ccccc1-c1noc(-c2ccc(O)cc2)n1 | 0.9 | 18.1* | 6.9* | 1.3 | 3.5 | 0.8 | 4.2 | 16.0* | 0.7
CN(Cc1ccc(F)cc1)C(=O)CCc1nnc(-c2ccccc2)o1 | 0.2 | 7.6 | 1.8 | 1.5 | 0.3 | / | / | / | /
Cn1cc(/C=N/NC(N)=S)c2ccccc21 | -1.9 | -0.8 | 1.7 | -0.9 | -0.8 | / | / | / | /
Cc1sc2nc3ccc(NCc4ccco4)nn3c(=O)c2c1C | -1.3 | -0.7 | 0.5 | 0.2 | 0.5 | / | / | / | /
N#Cc1ccc(OCC(=O)OCC(=O)Nc2ccc(N3CCOCC3)cc2)cc1 | -0.7 | -0.5 | 0.3 | 1.4 | 1.6 | / | / | / | /
C[n+]1c2cc(N)ccc2cc2ccc(N)cc21 | 0.1 | 13.4*! | 6.6* | -0.6 | -3.1 | 1.0 | 10.8* | 8.1 | 0.5
CC1CN(Cc2ccccc2Cl)CC(C)O1 (stereo unspecified) | -1.8 | -0.5 | -0.7 | 1.5 | 0.3 | / | / | / | /
Cc1ccc(Nc2nc(-c3cccs3)cs2)nc1 | 0.7 | 14.7* | 13.2* | 2.2 | 4.0* | 1.6 | 13.8* | 9.5 | 1.0
O=C(CS(=O)(=O)c1ccccc1)N1CCc2ccccc21 | 1.9* | 21.2* | 12.7* | 2.0 | 2.6 | 0.7 | 9.1* | 16.6* | 0.6
O=c1cc(-c2ccccc2)[nH]c2nc3ccccc3n12 | 1.5* | 13.8* | 10.8* | 0.9 | 3.7* | 1.9 | 15.2* | 19.4* | 1.1
O=C(NC1CCCCCC1)c1cc2ccccc2oc1=O | 0.9* | 13.3* | 7.5* | 0.9 | 4.0* | 1.3 | 2.8 | 15.7* | 0.9
COc1cc(-c2nc3ccccc3s2)ccc1O | 0.0 | 14.2* | 8.6* | 3.0 | 2.3 | 0.6 | 7.3* | 14.4* | 0.6
